Data from the supplement of paper PMC10849652.
About 8,800 targets were measured; listed, in parts, are those with a hit and a random draw of the rest. About 0.5% of all pairs of compound and target were hits.

Experiments:
Experiment in all cases: log2 fold change, soluble protein after heating vs DMSO (PISA); higher = thermal stabilisation; K562 lysate, 10 uM; active = over 0.2 and 3.5 SD of the protein, either way, in both replicates (recomputed)
lapatinib = compound: CS(=O)(=O)CCNCc1ccc(-c2ccc3ncnc(Nc4ccc(OCc5cccc(F)c5)c(Cl)c4)c3c2)o1 [lapatinib]
Method in brief: (§1)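 K562 pellets were dounce-homogenised in PBS pH 7.4 with 1 mM MgCl2, and the crude extract at 1 mg/mL protein was treated with 10 μM compound for 30 min. Aliquots were heated for 3 min across 48°C-58°C, pooled, and brought to 0.5% NP-40 at 4°C; soluble protein was the supernatant after 21,000xg for 90 min. Soluble protein was quantified by TMTpro 16plex LC-MS/MS with channel sums equalised, and reported as log2 fold change in thermal stability against DMSO controls, with values from duplicates.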

pictilisib = compound: CS(=O)(=O)N1CCN(Cc2cc3nc(-c4cccc5[nH]ncc45)nc(N4CCOCC4)c3s2)CC1 [pictilisib]
Method in brief: as §1

crizotinib = compound: C[C@@H](Oc1cc(-c2cnn(C3CCNCC3)c2)cnc1N)c1c(Cl)ccc(F)c1Cl [crizotinib]
Method in brief: as §1

[1] = compound: C[C@H](C1=CC=C(C=C1)C(=O)NC2=C3C=CNC3=NC=C2)N
Method in brief: as §1

duvelisib = compound: C[C@H](Nc1ncnc2nc[nH]c12)c1cc2cccc(Cl)c2c(=O)n1-c1ccccc1 [duvelisib]
Method in brief: as §1

gandotinib = compound: Cc1cc(Nc2cc(CN3CCOCC3)c3nc(C)c(Cc4ccc(Cl)cc4F)n3n2)n[nH]1 [gandotinib]
Method in brief: as §1

tozasertib = compound: Cc1cc(Nc2cc(N3CCN(C)CC3)nc(Sc3ccc(NC(=O)C4CC4)cc3)n2)n[nH]1 [tozasertib]
Method in brief: as §1

doramapimod = compound: Cc1ccc(-n2nc(C(C)(C)C)cc2NC(=O)Nc2ccc(OCCN3CCOCC3)c3ccccc23)cc1 [doramapimod]
Method in brief: as §1

bafetinib = compound: Cc1ccc(NC(=O)c2ccc(CN3CC[C@H](N(C)C)C3)c(C(F)(F)F)c2)cc1Nc1nccc(-c2cncnc2)n1 [bafetinib]
Method in brief: as §1

[2] = compound: Cc1cccc(CC(=O)N2CCc3c2ccc(-c2cn(C)c4ncnc(N)c24)c3F)n1
Method in brief: as §1

nilotinib = compound: Cc1cn(-c2cc(NC(=O)c3ccc(C)c(Nc4nccc(-c5cccnc5)n4)c3)cc(C(F)(F)F)c2)cn1 [nilotinib]
Method in brief: as §1

[3] = compound: Cc1nc(Nc2n[nH]c3c2CN(C(=O)N[C@H](CN(C)C)c2ccccc2)C3(C)C)c2sccc2n1
Method in brief: as §1

dasatinib = compound: Cc1nc(Nc2ncc(C(=O)Nc3c(C)cccc3Cl)s2)cc(N2CCN(CCO)CC2)n1 [dasatinib]
Method in brief: as §1

[4] = compound: Cc1ncc(-c2ccnc(Nc3ccc(S(C)(=O)=O)cc3)n2)n1C(C)C
Method in brief: as §1

[5] = compound: Cn1cc(-c2ccc3c(c2)CCN3C(=O)Cc2cccc(C(F)(F)F)c2)c2c(N)ncnc21
Method in brief: as §1

quisinostat = compound: Cn1cc(CNCC2CCN(c3ncc(C(=O)NO)cn3)CC2)c2ccccc21 [quisinostat]
Method in brief: as §1

tipifarnib = compound: Cn1cncc1[C@@](N)(c1ccc(Cl)cc1)c1ccc2c(c1)c(-c1cccc(Cl)c1)cc(=O)n2C [tipifarnib]
Method in brief: as §1

[6] = compound: NC(=O)Nc1cc(-c2cccc(F)c2)sc1C(=O)N[C@H]1CCCNC1
Method in brief: as §1

[7] = compound: NC(=O)c1cnc(N[C@@H]2CCCC[C@@H]2N)nc1Nc1cccc(-n2nccn2)c1
Method in brief: as §1

[8] = compound: NC1(c2ccc(-c3nc4ccn5c(=O)[nH]nc5c4cc3-c3ccccc3)cc2)CCC1
Method in brief: as §1

Measured: log2 fold change

SP1 (UniProt P08047)
inactive: lapatinib 0.077 | pictilisib 0.009 | crizotinib 0.022 | [1] -0.024 | duvelisib -0.063 | gandotinib 0.056 | tozasertib -0.049 | doramapimod 0.095 | bafetinib -0.027 | [2] 0.031 | nilotinib -0.035 | [3] -0.02 | dasatinib -0.028 | [4] 0.117 | [5] -0.019 | quisinostat 0.055 | tipifarnib -0.031 | [6] -0.02 | [7] 0.008 | [8] 0.005

SLC26A6 (UniProt Q9BXS9)
Sequence of UniProt Q9BXS9 (Q9BXS9 whole entry, looked up): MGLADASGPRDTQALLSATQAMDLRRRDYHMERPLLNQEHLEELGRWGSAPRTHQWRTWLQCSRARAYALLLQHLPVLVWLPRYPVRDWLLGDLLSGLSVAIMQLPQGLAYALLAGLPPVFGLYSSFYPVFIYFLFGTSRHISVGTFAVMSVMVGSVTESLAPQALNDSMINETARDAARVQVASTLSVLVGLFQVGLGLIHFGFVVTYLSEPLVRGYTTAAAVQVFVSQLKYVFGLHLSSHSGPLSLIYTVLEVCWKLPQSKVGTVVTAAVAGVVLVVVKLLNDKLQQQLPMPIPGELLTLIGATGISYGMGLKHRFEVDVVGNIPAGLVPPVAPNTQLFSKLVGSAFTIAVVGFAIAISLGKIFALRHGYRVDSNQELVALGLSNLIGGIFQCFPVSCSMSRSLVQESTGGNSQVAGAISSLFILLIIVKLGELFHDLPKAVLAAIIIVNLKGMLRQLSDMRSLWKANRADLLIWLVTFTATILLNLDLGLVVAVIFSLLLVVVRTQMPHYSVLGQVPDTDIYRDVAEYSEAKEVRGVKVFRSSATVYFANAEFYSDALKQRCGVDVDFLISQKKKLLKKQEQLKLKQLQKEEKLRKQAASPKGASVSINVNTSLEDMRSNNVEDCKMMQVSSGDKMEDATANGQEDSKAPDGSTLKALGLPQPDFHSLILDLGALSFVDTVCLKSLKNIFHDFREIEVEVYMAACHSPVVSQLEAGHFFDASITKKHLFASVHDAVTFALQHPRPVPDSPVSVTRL
inactive: lapatinib -0.009 | pictilisib 0.05 | crizotinib -0.023 | [1] 0.016 | duvelisib 0.067 | gandotinib 0.051 | tozasertib 0.047 | doramapimod -0.003 | bafetinib -0.003 | [2] 0.118 | nilotinib 0.057 | [3] 0.05 | dasatinib -0.4 | [4] 0.164 | [5] -0.154 | quisinostat 0.006 | tipifarnib 0.05 | [6] 0.033 | [7] 0.054 | [8] -0.128

STK38 (UniProt Q15208)
active: [3] 0.858 | [6] 0.563
inactive: lapatinib -0.024 | pictilisib 0.061 | crizotinib 0.001 | [1] 0.017 | duvelisib 0.017 | gandotinib 0.159 | tozasertib 0.029 | doramapimod -0.001 | bafetinib -0.104 | [2] -0.071 | nilotinib -0.009 | dasatinib -0.003 | [4] 0.078 | [5] 0.064 | quisinostat -0.14 | tipifarnib -0.029 | [7] 0.054 | [8] 0.036

SMARCAD1 isoform 2 (UniProt Q9H4L7)
Sequence of UniProt Q9H4L7 (Q9H4L7 whole entry, looked up): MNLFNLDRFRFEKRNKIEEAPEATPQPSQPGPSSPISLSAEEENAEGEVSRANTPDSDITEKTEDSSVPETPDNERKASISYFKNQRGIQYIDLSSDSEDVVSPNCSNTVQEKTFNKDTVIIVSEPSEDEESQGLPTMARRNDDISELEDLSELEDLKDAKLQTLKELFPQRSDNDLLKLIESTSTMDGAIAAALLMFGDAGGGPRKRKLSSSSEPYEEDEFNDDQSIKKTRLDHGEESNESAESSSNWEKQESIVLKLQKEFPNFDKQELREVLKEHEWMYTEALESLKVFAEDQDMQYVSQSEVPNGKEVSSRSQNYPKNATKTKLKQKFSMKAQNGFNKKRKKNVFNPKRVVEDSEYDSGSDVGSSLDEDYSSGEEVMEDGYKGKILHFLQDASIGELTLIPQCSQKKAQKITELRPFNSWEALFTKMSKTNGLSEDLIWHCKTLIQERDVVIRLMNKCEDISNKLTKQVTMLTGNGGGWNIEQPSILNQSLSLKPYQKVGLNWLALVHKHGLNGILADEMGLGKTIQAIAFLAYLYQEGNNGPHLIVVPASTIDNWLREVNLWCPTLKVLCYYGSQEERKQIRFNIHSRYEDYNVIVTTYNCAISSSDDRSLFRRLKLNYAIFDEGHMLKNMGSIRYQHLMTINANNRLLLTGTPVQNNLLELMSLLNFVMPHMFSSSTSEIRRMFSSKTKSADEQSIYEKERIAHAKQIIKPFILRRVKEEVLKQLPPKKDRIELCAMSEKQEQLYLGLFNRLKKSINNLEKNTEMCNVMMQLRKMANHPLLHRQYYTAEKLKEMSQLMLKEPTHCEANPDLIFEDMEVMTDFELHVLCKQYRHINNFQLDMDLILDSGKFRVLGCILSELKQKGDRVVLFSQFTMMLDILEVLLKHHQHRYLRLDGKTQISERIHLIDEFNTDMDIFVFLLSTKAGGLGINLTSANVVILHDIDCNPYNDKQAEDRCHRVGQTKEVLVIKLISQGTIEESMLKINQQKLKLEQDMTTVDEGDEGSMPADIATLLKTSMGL
inactive: lapatinib -0.005 | pictilisib -0.015 | crizotinib -0.073 | [1] -0.019 | duvelisib -0.013 | gandotinib -0.044 | tozasertib 0.018 | doramapimod 0.003 | bafetinib -0.045 | [2] 0.008 | nilotinib -0.001 | [3] -0.008 | dasatinib -0.033 | [4] -0.005 | [5] -0.005 | quisinostat -0.054 | tipifarnib -0.025 | [6] 0.016 | [7] 0.059 | [8] -0.007

SLC38A10 (UniProt Q9HBR0)
Sequence of UniProt Q9HBR0 (Q9HBR0 whole entry, looked up): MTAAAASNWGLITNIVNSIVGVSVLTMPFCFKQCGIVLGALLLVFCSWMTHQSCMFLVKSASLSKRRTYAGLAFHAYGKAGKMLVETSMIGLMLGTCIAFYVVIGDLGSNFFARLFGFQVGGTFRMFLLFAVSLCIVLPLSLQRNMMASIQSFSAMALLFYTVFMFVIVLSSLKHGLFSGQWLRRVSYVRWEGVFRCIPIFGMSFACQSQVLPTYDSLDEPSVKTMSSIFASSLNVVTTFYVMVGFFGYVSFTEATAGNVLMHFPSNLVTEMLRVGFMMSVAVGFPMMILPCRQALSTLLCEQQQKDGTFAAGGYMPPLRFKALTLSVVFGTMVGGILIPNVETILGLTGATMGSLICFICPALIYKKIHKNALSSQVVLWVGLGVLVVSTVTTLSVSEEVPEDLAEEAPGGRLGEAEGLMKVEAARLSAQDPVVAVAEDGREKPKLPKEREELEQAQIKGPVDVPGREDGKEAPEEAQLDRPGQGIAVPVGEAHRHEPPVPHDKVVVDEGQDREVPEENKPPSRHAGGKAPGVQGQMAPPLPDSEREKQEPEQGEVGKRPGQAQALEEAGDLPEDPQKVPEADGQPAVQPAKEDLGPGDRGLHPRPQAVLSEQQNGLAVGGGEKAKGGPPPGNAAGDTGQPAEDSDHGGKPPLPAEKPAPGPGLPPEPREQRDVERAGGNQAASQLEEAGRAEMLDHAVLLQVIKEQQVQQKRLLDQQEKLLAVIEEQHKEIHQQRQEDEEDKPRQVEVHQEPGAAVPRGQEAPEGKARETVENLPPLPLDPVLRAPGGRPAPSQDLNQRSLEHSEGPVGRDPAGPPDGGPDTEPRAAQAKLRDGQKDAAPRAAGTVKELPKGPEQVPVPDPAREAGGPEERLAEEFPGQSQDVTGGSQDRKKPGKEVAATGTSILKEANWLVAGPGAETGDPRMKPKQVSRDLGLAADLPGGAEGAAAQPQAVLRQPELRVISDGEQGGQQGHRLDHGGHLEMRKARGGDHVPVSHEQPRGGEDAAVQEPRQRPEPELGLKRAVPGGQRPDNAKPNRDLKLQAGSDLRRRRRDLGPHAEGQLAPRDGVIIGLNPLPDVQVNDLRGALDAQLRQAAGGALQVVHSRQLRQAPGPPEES
inactive: lapatinib 0.006 | pictilisib -0.069 | crizotinib 0.009 | [1] -0.136 | duvelisib 0.018 | gandotinib 0.068 | tozasertib -0.061 | doramapimod -0.087 | bafetinib -0.044 | [2] 0.091 | nilotinib 0.072 | [3] -0.073 | dasatinib -0.009 | [4] 0.05 | [5] -0.031 | quisinostat -0.013 | tipifarnib 0.047 | [6] -0.039 | [7] 0.01 | [8] 0.023

SPHK1 isoform 2 (UniProt Q9NYA1)
inactive: lapatinib -0.039 | pictilisib 0.001 | crizotinib -0.018 | [1] -0.028 | duvelisib 0.013 | gandotinib 0.033 | tozasertib 0.122 | doramapimod 0.073 | bafetinib -0.007 | [2] -0.041 | nilotinib 0.03 | [3] -0.034 | dasatinib -0.007 | [4] -0.071 | [5] 0.025 | quisinostat 0.084 | tipifarnib -0.058 | [6] -0.028 | [7] -0.005 | [8] 0.052

SMAD2 (UniProt Q15796)
inactive: lapatinib -0.006 | pictilisib -0.042 | crizotinib -0.055 | [1] -0.073 | duvelisib -0.066 | gandotinib -0.006 | tozasertib -0.027 | doramapimod -0.025 | bafetinib -0.005 | [2] 0.06 | nilotinib 0.025 | [3] 0.116 | dasatinib 0.006 | [4] -0.059 | [5] 0.011 | quisinostat -0.012 | tipifarnib 0.055 | [6] 0.038 | [7] -0.015 | [8] 0.042

SH3BP5L (UniProt Q7L8J4)
inactive: lapatinib 0.006 | pictilisib -0.004 | crizotinib -0.01 | [1] -0.05 | duvelisib 0.001 | gandotinib 0.031 | tozasertib 0.098 | doramapimod -0.044 | bafetinib 0.001 | [2] 0.015 | nilotinib -0.056 | [3] 0.037 | dasatinib -0.023 | [4] 0.04 | [5] -0.025 | quisinostat 0.007 | tipifarnib -0.01 | [6] 0.007 | [7] 0.013 | [8] -0.033

SMG5 (UniProt Q9UPR3)
Sequence of UniProt Q9UPR3 (Q9UPR3 whole entry, looked up): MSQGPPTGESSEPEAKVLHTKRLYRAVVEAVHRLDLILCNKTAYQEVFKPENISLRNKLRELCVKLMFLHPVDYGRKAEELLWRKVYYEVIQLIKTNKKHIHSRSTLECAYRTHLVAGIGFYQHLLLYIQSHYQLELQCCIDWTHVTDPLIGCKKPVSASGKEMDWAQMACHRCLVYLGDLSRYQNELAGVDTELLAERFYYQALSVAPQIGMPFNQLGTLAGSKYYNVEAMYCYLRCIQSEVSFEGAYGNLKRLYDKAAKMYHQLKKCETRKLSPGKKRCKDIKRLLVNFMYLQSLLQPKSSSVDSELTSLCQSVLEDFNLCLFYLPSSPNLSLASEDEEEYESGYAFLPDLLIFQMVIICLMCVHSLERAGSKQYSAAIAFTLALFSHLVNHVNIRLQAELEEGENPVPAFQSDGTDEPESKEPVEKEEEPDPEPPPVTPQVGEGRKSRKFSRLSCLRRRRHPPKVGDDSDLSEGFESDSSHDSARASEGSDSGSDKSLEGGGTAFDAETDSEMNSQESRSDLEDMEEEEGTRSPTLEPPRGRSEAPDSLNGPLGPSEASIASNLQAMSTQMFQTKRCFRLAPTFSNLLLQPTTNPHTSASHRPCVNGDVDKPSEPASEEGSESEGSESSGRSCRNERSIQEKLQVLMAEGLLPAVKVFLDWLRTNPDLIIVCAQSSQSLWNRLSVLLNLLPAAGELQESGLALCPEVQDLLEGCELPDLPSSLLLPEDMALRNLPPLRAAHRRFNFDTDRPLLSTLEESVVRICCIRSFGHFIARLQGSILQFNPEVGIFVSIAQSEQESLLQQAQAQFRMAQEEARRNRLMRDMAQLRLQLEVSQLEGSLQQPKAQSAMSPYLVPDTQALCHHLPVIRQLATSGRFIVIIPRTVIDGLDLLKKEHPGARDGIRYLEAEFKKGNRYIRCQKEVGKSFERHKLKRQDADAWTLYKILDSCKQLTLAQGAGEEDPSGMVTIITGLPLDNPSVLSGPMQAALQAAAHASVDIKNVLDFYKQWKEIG
inactive: lapatinib -0.038 | pictilisib 0.057 | crizotinib -0.007 | [1] 0.01 | duvelisib -0.006 | gandotinib -0.003 | tozasertib 0.019 | doramapimod -0.131 | bafetinib -0.035 | [2] -0.007 | nilotinib -0.058 | [3] 0.034 | dasatinib 0.003 | [4] -0.054 | [5] 0.03 | quisinostat 0.013 | tipifarnib -0.115 | [6] 0.097 | [7] 0.048 | [8] -0.027

STUB1 (UniProt Q9UNE7)
Sequence of UniProt Q9UNE7 (Q9UNE7 whole entry, looked up): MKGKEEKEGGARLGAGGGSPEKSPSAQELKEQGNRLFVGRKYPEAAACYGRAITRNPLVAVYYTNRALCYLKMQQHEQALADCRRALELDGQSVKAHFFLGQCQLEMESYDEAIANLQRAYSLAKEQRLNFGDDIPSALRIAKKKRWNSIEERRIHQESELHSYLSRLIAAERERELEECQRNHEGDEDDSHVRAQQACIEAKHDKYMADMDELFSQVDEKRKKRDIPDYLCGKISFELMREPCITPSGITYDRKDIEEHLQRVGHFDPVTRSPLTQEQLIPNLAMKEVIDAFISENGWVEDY
inactive: lapatinib -0.01 | pictilisib -0.012 | crizotinib -0.035 | [1] 0.004 | duvelisib -0.01 | gandotinib -0.073 | tozasertib -0.006 | doramapimod 0.019 | bafetinib -0.054 | [2] 0.05 | nilotinib 0.031 | [3] -0.027 | dasatinib -0.037 | [4] 0.027 | [5] 0.004 | quisinostat -0.06 | tipifarnib -0.011 | [6] 0.053 | [7] 0.015 | [8] 0.004

SQLE (UniProt Q14534)
inactive: lapatinib -0.056 | pictilisib -0.04 | crizotinib -0.057 | [1] -0.025 | duvelisib -0.057 | gandotinib -0.028 | tozasertib 0.068 | doramapimod -0.035 | bafetinib -0.047 | [2] 0.031 | nilotinib 0.082 | [3] 0.014 | dasatinib -0.09 | [4] -0.039 | [5] 0.024 | quisinostat 0.191 | tipifarnib 0.018 | [6] -0.014 | [7] -0.032 | [8] -0.034

SLC30A9 (UniProt Q6PML9)
Sequence of UniProt Q6PML9 (Q6PML9 whole entry, looked up): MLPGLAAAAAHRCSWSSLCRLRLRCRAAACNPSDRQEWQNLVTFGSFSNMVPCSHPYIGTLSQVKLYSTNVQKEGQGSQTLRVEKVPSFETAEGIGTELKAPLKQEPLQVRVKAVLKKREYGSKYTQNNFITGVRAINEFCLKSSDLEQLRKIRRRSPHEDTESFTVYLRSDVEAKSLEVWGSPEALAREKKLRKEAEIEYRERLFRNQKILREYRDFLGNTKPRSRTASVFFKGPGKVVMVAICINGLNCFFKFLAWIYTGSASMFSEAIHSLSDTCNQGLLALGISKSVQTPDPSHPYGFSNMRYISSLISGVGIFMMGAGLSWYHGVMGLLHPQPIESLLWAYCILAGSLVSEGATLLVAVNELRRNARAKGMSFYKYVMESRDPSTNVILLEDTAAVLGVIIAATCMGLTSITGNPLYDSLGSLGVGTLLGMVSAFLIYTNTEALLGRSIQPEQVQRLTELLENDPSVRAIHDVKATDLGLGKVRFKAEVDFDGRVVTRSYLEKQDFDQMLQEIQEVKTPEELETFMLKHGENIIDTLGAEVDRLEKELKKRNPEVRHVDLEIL
active: [2] 0.312
inactive: lapatinib -0.007 | pictilisib -0.054 | crizotinib -0.043 | [1] -0.423 | duvelisib 0.048 | gandotinib 0.008 | tozasertib -0.003 | doramapimod 0.036 | bafetinib -0.161 | nilotinib -0.026 | [3] 0.013 | dasatinib -0.035 | [4] -0.049 | [5] 0.055 | quisinostat 0.041 | tipifarnib 0.14 | [6] -0.044 | [7] -0.026 | [8] -0.008

SMIM8 (UniProt Q96KF7)
inactive: lapatinib -0.053 | pictilisib -0.079 | crizotinib -0.041 | [1] -0.146 | duvelisib 0.019 | gandotinib 0.128 | tozasertib -0.038 | doramapimod -0.059 | bafetinib -0.035 | [2] 0.018 | nilotinib 0.059 | [3] -0.018 | dasatinib 0.032 | [4] 0.055 | [5] -0.023 | quisinostat 0.084 | tipifarnib -0.033 | [6] -0.02 | [7] -0.045 | [8] -0.013

SMIM12 (UniProt Q96EX1)
Sequence of UniProt Q96EX1 (Q96EX1 whole entry, looked up): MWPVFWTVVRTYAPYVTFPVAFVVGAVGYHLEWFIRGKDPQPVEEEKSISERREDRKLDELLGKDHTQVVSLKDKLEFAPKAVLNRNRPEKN
active: [1] 0.417
inactive: lapatinib 0.014 | pictilisib 0.022 | crizotinib -0.024 | duvelisib -0.061 | gandotinib -0.191 | tozasertib -0.009 | doramapimod 0.077 | bafetinib -0.083 | [2] -0.153 | nilotinib 0.014 | [3] 0.025 | dasatinib 0.09 | [4] 0.027 | [5] 0.061 | quisinostat -0.093 | tipifarnib -0.023 | [6] 0.002 | [7] -0.016 | [8] -0.041

SSNA1 (UniProt O43805)
Sequence of UniProt O43805 (O43805 whole entry, looked up): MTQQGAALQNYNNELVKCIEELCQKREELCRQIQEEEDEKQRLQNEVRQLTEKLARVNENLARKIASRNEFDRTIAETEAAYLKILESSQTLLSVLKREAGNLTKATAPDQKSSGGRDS
inactive: lapatinib 0.012 | pictilisib -0.015 | crizotinib 0.138 | [1] 0.003 | duvelisib -0.038 | gandotinib 0.061 | tozasertib 0.045 | doramapimod 0.019 | bafetinib -0.014 | [2] -0.034 | nilotinib -0.038 | [3] 0.057 | dasatinib -0.004 | [4] -0.004 | [5] -0.079 | quisinostat 0.081 | tipifarnib 0.007 | [6] -0.039 | [7] 0.006 | [8] 0.019

SLC25A32 (UniProt Q9H2D1)
inactive: lapatinib -0.032 | pictilisib -0.005 | crizotinib -0.017 | [1] -0.151 | duvelisib -0.014 | gandotinib 0.098 | tozasertib -0.038 | doramapimod -0.019 | bafetinib -0.022 | [2] 0.1 | nilotinib 0.007 | [3] 0.033 | dasatinib 0.011 | [4] 0.043 | [5] -0.055 | quisinostat -0.015 | tipifarnib 0.016 | [6] 0.023 | [7] -0.029 | [8] -0.026
